A selection: hits, their analogues and other compounds. The true share with any hit is near 3.5%.
TEAD-YAP inh: TEAD-YAP interaction inhibition | inhibition, % at 9.12 µM | 640,000 compounds, 1.4% hits | HEK-TIYL cells, TEAD-Gal4/YAP UAS-luciferase luminescence; in the data active = inhibition above about 32%;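 note: 0% = median of test compound wells and 100% = reference inhibitor wells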
GPR151 ag: human GPR151 activation; PathHunter beta-arrestin GPR151 cells, luminescence; 650,000 compounds, 1% hits; activation, % at 11.2 µM; AID 1508602; in the data active = activation above about 4.9%;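 note: 0% = median of compound wells and 100% = cells with positive control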
Target sequence (Q8TDV0 whole entry, looked up): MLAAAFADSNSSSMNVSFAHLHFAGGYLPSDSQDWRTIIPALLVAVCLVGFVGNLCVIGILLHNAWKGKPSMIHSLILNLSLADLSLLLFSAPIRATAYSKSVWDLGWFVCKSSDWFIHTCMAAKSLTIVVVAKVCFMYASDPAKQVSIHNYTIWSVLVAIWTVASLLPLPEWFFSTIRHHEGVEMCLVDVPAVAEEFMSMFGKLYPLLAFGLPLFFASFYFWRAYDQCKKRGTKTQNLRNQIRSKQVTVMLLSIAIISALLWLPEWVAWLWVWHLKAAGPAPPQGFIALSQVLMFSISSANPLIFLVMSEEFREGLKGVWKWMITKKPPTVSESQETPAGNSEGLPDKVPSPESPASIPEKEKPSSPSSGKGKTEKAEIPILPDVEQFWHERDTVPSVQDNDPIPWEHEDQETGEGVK
MITF primary: human MITF inhibition, primary screen; 650,000 compounds, 0.91% hits; AlphaScreen MITF homodimerization, bead proximity signal; inhibition, % at 2.6 µM; O75030; in the data active = inhibition above about 50%;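 note: 0% = vehicle wells with protein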
FBW7 activator: activators of human E3 ligase FBW7; normalized activity (activation), % at 26.1 µM; 650,000 compounds, 0.13% hits; Q969H0; AlphaScreen FBW7–phospho-cyclin E peptide binding, activator screen; AID 1259310; in the data active = normalized activity above about 1.9%;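 note: purified mutant Fbw7 with reduced substrate affinity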
The depositor's hits bear a star; x = not tested or not shown.

SMILES	TEAD-YAP inh	GPR151 ag	MITF primary	FBW7 activator
O=c1c2cc(Cl)ccc2nc2ccc(N3CCCC3)nn12	-47.6	-0.2	-0.4	0.1
Cc1ccc(C)c(OCC(=O)NNC(=O)c2ccccn2)c1	37.0*	3.4	3.2	-0.5
Cc1ccc2nc(NC(=O)c3ccc(S(=O)(=O)N4CC(C)CC(C)C4)cc3)sc2c1 (centres undefined)	-4.8	2.1	-4.0	-0.2
COc1cc(C2CC(=O)c3c(ccc4ccccc34)N2)ccc1O (centres undefined)	8.3	0.3	-7.1	-0.1
CC(C)COc1ccc(C(=O)NCCC(=O)O)cc1	8.2	1.4	22.1	0.4
C=CCSc1nc2c(c(=O)[nH]c(=O)n2C)n1Cc1ccccc1Cl	-2.8	0.6	4.0	0.1
COc1ccc(NC(=O)c2cc(-c3cccc(O)c3)on2)cc1	-35.9	0.0	5.5	0.1
O=c1cc2oc3cc(O)c(O)cc3c(-c3ccc4c(c3)OCO4)c-2cc1O	18.3	-1.1	113.3*	-1.1
CCC(=O)N1CCCc2ccc(NS(=O)(=O)c3ccc(OC)c(F)c3)cc21	57.6*	2.4	9.9	0.0
CCn1nc(C)cc1C(=O)N(CC1CCCO1)c1nc2cc(C)cc(C)c2s1 (centres undefined)	41.1*	-1.7	14.3	0.2
NC(=O)c1ccc(-c2ccc(N3CCOCC3)nc2)s1	50.1*	-11.8	18.0	0.1
Cc1ccc(C(=O)/C=C\Nc2ccc(S(=O)(=O)Nc3cc(C)nc(C)n3)cc2)cc1	-22.4	-0.9	11.2	0.0
Cc1ccc(NC(=O)CSc2nnc(-c3ccoc3C)n2CC2CCCO2)cc1Cl (centres undefined)	8.0	-0.5	5.9	-0.1
CC(C)(C)c1ccc(C(=O)On2c(-c3ccc(C(C)(C)C)cc3)nc3ccccc3c2=O)cc1	37.9*	-0.5	-4.1	-0.7
C=CCNC(=O)c1ccc(OCC(=O)C2CC2)cc1	-0.6	-0.4	-0.3	0.0
Cc1cc2cc(CCNS(=O)(=O)c3ccc([N+](=O)[O-])cc3)c(=O)[nH]c2cc1C	45.1*	0.6	19.2	0.6
CCOc1ccc(-n2nnnc2-c2nc3ccccc3[nH]2)cc1	-9.8	-0.5	13.7	0.1
COc1cccc(-c2nc3nc(C)c(CCC(=O)O)c(C)n3n2)c1	48.5*	-0.2	0.6	-0.1
COc1cccc(CNC(=O)c2cc3oc4ccccc4c3n2C)c1OC	35.8*	0.3	15.3	-0.3
CCOC(=O)N1CCN(c2c(NCCCN(CC)c3cccc(C)c3)c(=O)c2=O)CC1	5.7	0.6	68.4*	-0.1
COc1cccc(C(=O)Nc2cccc(OC(=O)c3ccc(Br)cc3)c2)c1	43.7*	-2.3	3.2	-0.1
CC(=O)c1cccc(-c2nc(NCCN3CCOCC3)c3ncn(-c4ccccc4)c3n2)c1	66.4*	1.0	14.2	0.1
O=C(CSc1nc2c(c(=O)n1CCc1ccccc1)SCC2)NCC1CCCO1 (centres undefined)	-8.0	1.2	6.4	0.1
O=C(Nc1nonc1-c1nc2ccccc2n1Cc1c(F)cccc1Cl)c1ccccc1Cl	65.0*	1.4	-7.7	-0.1
COc1ccc(N2Cc3ccccc3C2=O)cc1	65.8*	-7.8	6.4	0.0
SMILES	TEAD-YAP inh	GPR151 ag	MITF primary	FBW7 activator
COc1cc(C2C3=C(COC3=O)Nc3ccc4ccccc4c32)ccc1O (centres undefined)	55.5*	2.5	-28.5	-0.2
CC1=C(C#N)C(=O)N(C)C(=O)/C1=C/c1ccc(-c2ccccc2C(=O)O)o1	2.9	-0.5	20.0	-0.3
Cc1cccc(NC(=O)C2COc3ccccc3O2)n1 (centres undefined)	-29.7	1.4	6.7	-0.1
COc1cc(C(=O)Nc2cccnc2)ccc1OCc1c(Cl)cccc1Cl	39.0*	1.7	6.6	-0.1
COc1cc(OC)c(Nc2nc3ccc(C)cc3n3cnnc23)cc1Cl	-8.4	0.1	21.2	1.0
O=C(O)CCNc1cc(N2CCC3(CC2)OCCO3)c2noc3c2c1C(=O)c1ccccc1-3	25.5	-2.1	62.8*	-0.5
CC1Cc2ccccc2N1C(=O)CSc1nnc(Cc2ccccc2)n1C (centres undefined)	48.6*	-1.1	18.5	0.1
C=CCN1C(=O)/C(=C\c2ccc(Br)cc2)SC1=Nc1ccccc1	9.8	1.0	11.2	0.0
O=C(Nc1ccc(N2CCOCC2)cc1)c1cccc(Nc2ccc(-n3ccnc3)cc2)n1	4.3	-0.6	39.3	-0.2
Cc1ccc2onc(CNC(=O)NCCC3=CCCCC3)c2c1	-4.8	-1.2	14.8	0.0
CC1(C)CC(=O)C2=C(C1)N(c1cccc(C(F)(F)F)c1)C(N)=C(C#N)C2c1ccc2c(c1)OCO2 (centres undefined)	0.4	0.7	4.2	0.0
COc1ccc(NC(=O)c2cc(C(C)C)n(-c3nc4ccccc4s3)n2)c(OC)c1	63.5*	-1.6	-5.0	0.1
O=C(Nc1ccc(Cl)cn1)c1ccccc1[N+](=O)[O-]	43.0*	-0.3	-8.2	0.0
CCOC(=O)C1CCCN(S(=O)(=O)c2ccc(OCC)c3ncccc23)C1 (centres undefined)	-20.8	-0.8	-15.1	-0.1
Cc1n[nH]c(=O)nc1N/N=C/c1ccc(O)cc1O	42.3*	-5.7	96.8*	-0.8
Cc1cccc(C)c1NC(=O)c1oc(=O)c2ccccc2c1-c1ccccc1	-7.0	0.5	7.0	0.0
COc1ccc(CCn2c(=S)[nH]c3cc(C(=O)N4CCOCC4)ccc3c2=O)cc1OC	9.0	4.3	-20.1	0.1
CC(=O)Nc1ccccc1NS(=O)(=O)c1ccc2ccccc2c1	52.8*	1.0	9.0	0.8
CC(C)CC(C(=O)OCC(=O)Nc1c(F)cccc1F)N1C(=O)c2ccccc2C1=O (centres undefined)	-4.1	-1.0	-5.2	0.0
Cc1cc(NC(=O)/C=C/c2ccccc2)ccc1O	73.0*	-1.5	-11.9	-0.2
Cc1cc(C)c(S(=O)(=O)Nc2cccc(C(=O)O)c2C)c(C)c1	3.6	-0.5	7.3	0.1
Cc1cccc(NC(=O)CCC2CCN(C(=O)C3CCOCC3)CC2)c1	6.2	0.2	1.8	-0.1
COc1ccc(Br)cc1C1CC(=O)c2c(ccc3ccccc23)N1 (centres undefined)	37.3*	0.3	2.2	-0.1
Cn1c2c(c(=O)n(C)c1=O)C(c1ccccc1)C1=C(CC(C)(C)CC1=O)N2 (centres undefined)	10.4	3.2	10.3	-0.1
COc1ccc(CN2CCN(C(=O)c3ccccc3)CC2)cc1	1.5	-0.5	37.9	0.0
SMILES	TEAD-YAP inh	GPR151 ag	MITF primary	FBW7 activator
CCSc1nc(N)c(C#N)c(CC)c1C#N	-4.8	1.4	2.0	0.0
CC(=O)Nc1ccc(Nc2nc(N3CCc4ccccc4C3)nc3c2ncn3-c2ccsc2)cc1	39.6*	-2.5	9.7	0.0
O=C(c1ccncc1)N1CCN(CCc2ccccc2)CC1	1.5	-0.5	3.9	0.0
O=C(Nc1nc2ccc(Br)cc2s1)c1ccc(Br)o1	-46.0	-0.6	16.1	0.5
CC(C)NC(=O)COc1ccc(C(=O)c2ccccc2)cc1	-11.4	-1.3	11.0	0.3
CCOC(=O)c1c(-c2ccc(OC)cc2)csc1NC(=O)CCCC(=O)O	7.1	-0.4	-4.8	0.1

High-throughput results deposited in PubChem by The Scripps Research Institute Molecular Screening Center.
